Measured values reported in PubChem BioAssay (EPA / NIEHS).
Activity calls are given as the source filed them. The calls were made as follows: active = hit-call score of the fitted dose curve at least 0.9, where 1 is the maximum; inactive = score below 0.9.

Biological target: Bile acid receptor (Homo sapiens) (UniProt Q96RI1)
Assay: ATG_IR1_CIS: Attagene CIS-FACTORIAL HepG2 Assay for human Nuclear Receptor Subfamily 1 Group H Member 4 (NR1H4), IR1 submotif (AID 2282946)
Conditions: IR1 reporter transcription, actives raise or lower the signal
Experimental: ATG_CIS is a cell-based, multiplexed-readout assay that uses HepG2, a human liver cell line, with measurements taken at 24 hours after chemical dosing in a 24-well plate.ATG_IR1_CIS is one of 52 assay component(s) measured or calculated from the ATG_CIS assay. It is designed to make measurements of mRNA induction, a form of inducible reporter, as detected with fluorescence intensity signals by Reverse transcription polymerase chain reaction (RT-PCR) and Capillary electrophoresis technology.Data from the assay component ATG_IR1_CIS was analyzed into 1 assay endpoint. This assay endpoint, ATG_IR1_CIS, was analyzed with bidirectional fitting relative to DMSO as the negative control and baseline of activity. Using a type of inducible reporter, measures of mRNA for gain or loss-of-signal activity can be used to understand the reporter gene at the transcription factor-level as they relate to the gene NR1H4. Furthermore, this assay endpoint can be referred to as a primary readout, because this assay has produced multiple assay endpoints where this one serves a reporter gene function. To generalize the intended target to other relatable targets, this assay endpoint is annotated to the nuclear receptor intended target family, where the subfamily is non-steroidal.
Human liver HepG2 cells are transiently transfected with multiple reporter transcription units (MRTUs) in 6-well plates using FuGene 6 reagent (Roche; 3 ml FuGene/1 mg DNA). The MRTU constructs are regulated by a cis-regulating element (promoter). […] A major difference between the CIS and TRANS system is that in CIS activities of endogenous TFs are measured, whereas the TRANS assay evaluates changes in activities of exogenous, chimeric NR-Gal4 proteins. […] At the end of 24 hour incubation, total RNA was isolated using TriZol reagent (Invitrogen). The isolated RNA is then reverse-transcribed using oligo(dT) primer and Mo-MLV reverse transcriptase (Invitrogen) with DNAse I (Ambion) treatment for 30 min. The one-tenth of the produced cDNA was amplified by PCR using Taq DNA polymerase (Invitrogen) and two reporter sequence-specific primers. The PCR products were fluorescently labeled by primer extension with 6-arboxyfluorescein (6-FAM) 5'-labeled reporter sequence-specific primer (2 min at 95 C, 20 s at 68 C and 10 min at 72 C) and these products were digested with 5U of HpaI (New England Biolabs) for 2h at 37 C. The fragments were purified using Qiaquick PCR columns (Qiagen), analyzed on an ABI 3130xL genetic analyzer (Applied Biosystems) with peak positions identified by using a set of X-rhodamine (ROX)-labeled MapMarker1000 molecular weight standards (BioVentures). The raw capillary electrophoresis data was processed using Attagraph software (Attagene).

Sequence of Bile acid receptor (Homo sapiens) (Q96RI1 whole entry, looked up): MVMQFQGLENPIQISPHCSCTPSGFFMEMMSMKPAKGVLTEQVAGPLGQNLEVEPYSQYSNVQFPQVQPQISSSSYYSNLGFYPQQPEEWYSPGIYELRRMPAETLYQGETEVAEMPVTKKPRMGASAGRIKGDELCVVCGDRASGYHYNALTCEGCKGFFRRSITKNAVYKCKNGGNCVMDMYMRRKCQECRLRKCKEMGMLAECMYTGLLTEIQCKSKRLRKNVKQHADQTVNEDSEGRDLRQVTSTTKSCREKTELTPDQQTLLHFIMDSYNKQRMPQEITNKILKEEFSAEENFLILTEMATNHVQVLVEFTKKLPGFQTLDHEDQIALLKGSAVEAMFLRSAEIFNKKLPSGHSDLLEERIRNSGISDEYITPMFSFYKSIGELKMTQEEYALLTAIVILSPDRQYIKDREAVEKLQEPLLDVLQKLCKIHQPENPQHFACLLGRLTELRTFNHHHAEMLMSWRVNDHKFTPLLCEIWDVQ

SMILES	outcome	AC50
O=S(=O)(O)c1cc(S(=O)(=O)O)c2c(N=Nc3ccccc3)c(O)ccc2c1	inactive	–
C=C1CC[C@H]2O[C@]2(C)CC[C@@H]2[C@@H]1CC2(C)C	inactive	–
C=C/C(C)=C/C/C=C(\C)CCC=C(C)C	inactive	–
CCc1cccc(O)c1	inactive	–
c1ccc(Cc2ccccc2)cc1	inactive	–
OC[C@H]1O[C@@H](O[C@H]2[C@H](O)[C@@H](O)[C@H](O)O[C@@H]2CO)[C@H](O)[C@@H](O)[C@H]1O	inactive	–
CCC(=O)OCC=Cc1ccccc1	inactive	–
CC12CCC(C1)C(C)(C)C2O (stereo not given)	inactive	–
CCC(C)(CCCC(C)C)OC(C)=O (stereo not given)	inactive	–
CCCCOCC(C)OCC(C)O (stereo not given)	inactive	–
CCOc1ccc(NC(C)=O)cc1	inactive	–
CCCCCC1CCC(=O)O1 (stereo not given)	inactive	–
CC(C)(C)c1cc(CCC(=O)OCCSCCOC(=O)CCc2cc(C(C)(C)C)c(O)c(C(C)(C)C)c2)cc(C(C)(C)C)c1O	inactive	–
CCn1cc(C(=O)O)c(=O)c2ccc(C)nc21	inactive	–
CCC(=O)OC(C)(C)C1CC=C(C)CC1 (stereo not given)	inactive	–
C=CC(O)CCCCC (stereo not given)	inactive	–
CC(=O)CC(=O)N(C)C	inactive	–
C1=COCCC1	inactive	–
CCCCCCCCSCc1cc(C)c(O)c(CSCCCCCCCC)c1	inactive	–
CCCCCC(=O)O[C@]1(C(C)=O)CC[C@H]2[C@@H]3CCC4=CC(=O)CC[C@]4(C)[C@H]3CC[C@@]21C	inactive	–

SMILES	outcome	AC50
CCCCCCOC(C)=O	inactive	–
C[C@H](CCC(=O)O)[C@H]1CC[C@H]2[C@@H]3CC[C@@H]4C[C@H](O)CC[C@]4(C)[C@H]3CC[C@]12C	inactive	–
O=c1cc[nH]cc1	inactive	–
CC(=O)C1=C(C)[C@@H]2C[C@@]3(C1)[C@H](C)CC[C@H]3C2(C)C	inactive	–
CCC(C)(C)C1CCC(OC)CC1 (stereo not given)	inactive	–
CC(=O)c1ccc(O)cc1	inactive	–
O=C1CCC(=O)N1	inactive	–
C=CC(=O)OCC(CO)(COC(=O)C=C)COC(=O)C=C	–	26 µM (active)
CC(=O)c1ccc2ccccc2c1	inactive	–
NC(=O)c1c(Cl)cccc1Cl	inactive	–
C=C(C)C(=O)OCCOCCOC(=O)C(=C)C	inactive	–
CCC(C)(C)c1cc(O)c(C(C)(C)CC)cc1O	–	24.2 µM (active)
c1ccc2c(c1)-c1ccc3ccc4cccc5cc-2c1c3c45	inactive	–
CCCCCCC(O)CCOC(C)=O (stereo not given)	inactive	–
CC(C)CCOC(=O)CC(C)C	inactive	–
CCCCCc1cccc(=O)o1	inactive	–
CCCc1ccc(O)cc1	inactive	–
CC1=CC[C@@H](C(C)(C)O)CC1	inactive	–
CC1=CCC(C(C)(C)O)CC1 (stereo not given)	inactive	–
CCCCC/C=C\C=C\C(=O)OCC	–	79.6 µM (active)
